Data on 39 molecules can be found in PubChem BioAssay (NCI).

Structures are written as SMILES. Compounds without any hit were thinned out: in the full panel of roughly 83,000, 20% have a hit.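 Assay: single dose, 48 h. Readout: percent growth (0 = no net growth; negative = cell death). Active: <10.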 The source made the active and inactive calls.

The test system of the first assay is HCT-15 colon. Description: NCI-60 one-dose screen, 48 h (100 = growth as untreated, 0 = no growth, -100 = all killed). Particulars: 10 µM unless noted.
For `Oc1cccc2ccc(-c3nnc(SCc4ccc(O)c5ncccc45)o3)nc12`, the growth is 8.78% (active).
Turning to `COC(=O)c1[nH]nc2c1C1(C(=O)N(C)c3ccccc31)C(C#N)=C(N)O2` (stereo not drawn), the growth was 101% (inactive).
On to `Cc1ccc2sc3c(c2c1)OC(N)=C(C#N)C3c1ccc(Cl)cc1` (stereo not drawn), for which the growth is 30.3% (inactive).
The same measure, in the same setting: with `CC1=NC2=NN3C(=NN2C(c2ccccc2)=C1)N=NC(c1ccc(Br)cc1)=C3c1ccc(Br)cc1` the figure was 103% (inactive); with `Cn1ccnc1C(=O)/C=C/c1ccc(NC(=O)c2c(F)c(F)c(F)c(F)c2F)cc1`, 85.9% (inactive); with `COc1ccc(/C=C/C(=O)c2cc(S(N)(=O)=O)c(OC)cc2OC)cc1`, 42.6% (inactive).
As for `N#Cc1cccc(CN2CCC3=C(C2)C(=O)N(Cc2ccc(Cl)cc2)C2=NCCCN23)c1`, the growth was 16.6% (inactive).
In the case of `Cc1nn(-c2ccccc2)c2ncnc(N/N=C/c3ccccc3O)c12`, the growth is 21.3% (inactive).
Consider `COc1ccc(CCN2C(=O)CSC2=S)cc1`, for which the growth was 56.9% (inactive).
Still for that read-out and setting: with `CC(=O)N1C(=S)NC(=O)C1CC(C)C` (stereo not drawn) the figure was 99.7% (inactive); with `Cc1ccc2sc3c(c2c1)OC(N)=C(C#N)C3c1cccc(F)c1` (stereo not drawn), 6.97% (active).
On the same count and under the same terms, the result for `COc1cc(-c2nc(SC(C)C)n(C(C)C)c(=O)c2C#N)ccc1OCc1ccccc1` reads 73.8% (inactive).
For the molecule `C/C(=N\O)[C@H]1C[C@]23CC[C@]4(C)[C@H](CC[C@@H]5[C@@]6(C)CC/C(=N/O)C(C)(C)[C@@H]6CC[C@]54C)[C@H]2[C@H](C)C1(C)OC3`, the growth is 105% (inactive).
On the same count and under the same terms, with `NS(=O)(=O)c1ccc(-n2cc(-c3cccc(NC(=O)c4ccc(N5CCOCC5)c(C(F)(F)F)c4)c3)nn2)cc1` the figure was 39.3% (inactive); with `O=C1/C(=C/C=C/c2ccco2)SC(=S)N1c1ccccc1`, 56.9% (inactive); with `COc1cc(OC)c(S(N)(=O)=O)cc1C(C)=O`, 103% (inactive).
The same measure, in the same setting: the result for `CNC(=O)c1cc(Oc2ccc3nc(NC(=O)c4cc(N5CCOCC5)cc(C(F)(F)F)c4)sc3c2)ccn1` reads 58.9% (inactive); that for `CCCCCc1ccc(S(=O)(=O)Nc2cccc(-c3csc(NC(=O)CCCCCN4CCN(CCO)CC4)n3)c2)cc1`, 43.1% (inactive).
Consider `CNC(=O)c1cc(Oc2ccc3nc(NC(=O)c4cccc(OC(F)(F)F)c4)sc3c2)ccn1`, for which the growth was 81.7% (inactive).
As to `Cc1cc(C)c(N2C(=O)CC(Nc3ccc(Cl)cc3Cl)C2=O)c(C)c1` (stereo not drawn), the growth was 102% (inactive).
With `Cc1ccc(C(=O)NN2C(=O)/C(=C/C=C/c3ccco3)SC2=S)cc1`, the growth was 91.6% (inactive).
On to `CC/C(=C/c1c(O)cccc1OC)c1ccc2c(OC)cccc2[o+]1`, for which the growth is 92.2% (inactive).
For `Cc1ccc2c(c1)C(=O)/C(=C/c1cccc(F)c1)S2`, the growth is 100% (inactive).
Still for that read-out and setting: with `COc1cc(/C=C2\C(=O)Nc3ccccc32)ccc1OCc1ccc(F)cc1` the figure was 101% (inactive).
Regarding `N/C(=N\C(N)=N\c1nc2ccccc2s1)c1ccc(C(F)(F)F)cc1`, the growth was 28.8% (inactive).
For the molecule `CN(C)CCNC(=O)c1ccc(-c2nc3ccc4[nH]ncc4c3c3c2COCC3)cc1`, the growth was 84.7% (inactive).
As for `O=C(Nc1ccc(N=Cc2c(O)[nH]c3ccccc23)cc1)Nc1nccs1`, the growth is 29% (inactive).
Still for that read-out and setting: the result for `O=C(Nc1nonc1-c1ccccc1)c1ccc(C(F)(F)F)cc1` reads 80.6% (inactive).
Consider `COc1cccc(C(=O)Nc2cccc(C#Cc3cccc4[nH]nc(N)c34)c2)c1`, for which the growth was 28.9% (inactive).
Still for that read-out and setting: the result for `Cn1ccnc1C(=O)/C=C/c1ccc(NC(=O)c2ccc(F)cc2)cc1` reads 16.9% (inactive); that for `Nc1nc(-c2cccc([N+](=O)[O-])c2)c(N=Nc2ccccc2)s1`, 38.3% (inactive); that for `Cc1ccc(N2C(=O)/C(=C/C=C/c3ccco3)SC2=S)cc1`, 88.4% (inactive).
On to `COc1cc(OC)c(S(N)(=O)=O)cc1C(=O)/C=C/c1ccc(C)cc1`, for which the growth is 6.96% (active).
Take `CN1CCC(n2cc(Nc3ncc4c(=O)n(-c5c(Cl)cccc5Cl)cc(Br)c4n3)cn2)CC1`: the growth was 17.1% (inactive).
As to `C#CC(=O)N(c1ccc(OC)cc1OC)C(C(=O)NCC(=O)OCC)c1cccs1` (stereo not drawn), the growth was 56.6% (inactive).
As to `COc1ccc(/C=C(/C)c2ccc3ccc(OC)cc3[o+]2)c(O)c1`, the growth is 22.5% (inactive).
As for `Cc1ccc(-c2cc3nc(C(Cl)Cl)nc(C)n3n2)cc1`, the growth is 109% (inactive).
The same measure, in the same setting: the result for `Cc1ccc(-c2nnc(SCc3ccc(O)c4ncccc34)n2-c2ccccc2)cc1` reads 6.13% (active); that for `CCOc1ccccc1NC1=C(Cl)C(=O)c2nc(C)ccc2C1=O`, -76.6% (active).

For a further assay, the system named is HT29 colon. Described as above. Particulars: 10 µM unless noted.
In the case of `Oc1cccc2ccc(-c3nnc(SCc4ccc(O)c5ncccc45)o3)nc12`, the growth is 56.8% (inactive).
For the molecule `COC(=O)c1[nH]nc2c1C1(C(=O)N(C)c3ccccc31)C(C#N)=C(N)O2` (stereo not drawn), the growth was 104% (inactive).
On to `Cc1ccc2sc3c(c2c1)OC(N)=C(C#N)C3c1ccc(Cl)cc1` (stereo not drawn), for which the growth was 67.3% (inactive).
As to `CC1=NC2=NN3C(=NN2C(c2ccccc2)=C1)N=NC(c1ccc(Br)cc1)=C3c1ccc(Br)cc1`, the growth was 105% (inactive).
Turning to `Cn1ccnc1C(=O)/C=C/c1ccc(NC(=O)c2c(F)c(F)c(F)c(F)c2F)cc1`, the growth is 112% (inactive).
In the case of `COc1ccc(/C=C/C(=O)c2cc(S(N)(=O)=O)c(OC)cc2OC)cc1`, the growth was 102% (inactive).
As for `N#Cc1cccc(CN2CCC3=C(C2)C(=O)N(Cc2ccc(Cl)cc2)C2=NCCCN23)c1`, the growth is 28% (inactive).
Consider `Cc1nn(-c2ccccc2)c2ncnc(N/N=C/c3ccccc3O)c12`, for which the growth is 24.6% (inactive).
Regarding `COc1ccc(CCN2C(=O)CSC2=S)cc1`, the growth was 104% (inactive).
`CC(=O)N1C(=S)NC(=O)C1CC(C)C` (stereo not drawn): the growth was 115% (inactive).
Still for that read-out and setting: the result for `Cc1ccc2sc3c(c2c1)OC(N)=C(C#N)C3c1cccc(F)c1` (stereo not drawn) reads -19.6% (active); that for `COc1cc(-c2nc(SC(C)C)n(C(C)C)c(=O)c2C#N)ccc1OCc1ccccc1`, 91.2% (inactive).
With `C/C(=N\O)[C@H]1C[C@]23CC[C@]4(C)[C@H](CC[C@@H]5[C@@]6(C)CC/C(=N/O)C(C)(C)[C@@H]6CC[C@]54C)[C@H]2[C@H](C)C1(C)OC3`, the growth is 113% (inactive).
The same measure, in the same setting: the result for `NS(=O)(=O)c1ccc(-n2cc(-c3cccc(NC(=O)c4ccc(N5CCOCC5)c(C(F)(F)F)c4)c3)nn2)cc1` reads 61% (inactive); that for `O=C1/C(=C/C=C/c2ccco2)SC(=S)N1c1ccccc1`, 83.6% (inactive); that for `COc1cc(OC)c(S(N)(=O)=O)cc1C(C)=O`, 103% (inactive).
As to `CNC(=O)c1cc(Oc2ccc3nc(NC(=O)c4cc(N5CCOCC5)cc(C(F)(F)F)c4)sc3c2)ccn1`, the growth is 62.3% (inactive).
Turning to `CCCCCc1ccc(S(=O)(=O)Nc2cccc(-c3csc(NC(=O)CCCCCN4CCN(CCO)CC4)n3)c2)cc1`, the growth is 11.4% (inactive).
With `CNC(=O)c1cc(Oc2ccc3nc(NC(=O)c4cccc(OC(F)(F)F)c4)sc3c2)ccn1`, the growth was 86% (inactive).
`Cc1cc(C)c(N2C(=O)CC(Nc3ccc(Cl)cc3Cl)C2=O)c(C)c1` (stereo not drawn): the growth was 107% (inactive).
Turning to `Cc1ccc(C(=O)NN2C(=O)/C(=C/C=C/c3ccco3)SC2=S)cc1`, the growth is 110% (inactive).
As to `CC/C(=C/c1c(O)cccc1OC)c1ccc2c(OC)cccc2[o+]1`, the growth is 110% (inactive).
On to `Cc1ccc2c(c1)C(=O)/C(=C/c1cccc(F)c1)S2`, for which the growth is 104% (inactive).
Consider `COc1cc(/C=C2\C(=O)Nc3ccccc32)ccc1OCc1ccc(F)cc1`, for which the growth is 105% (inactive).
Consider `N/C(=N\C(N)=N\c1nc2ccccc2s1)c1ccc(C(F)(F)F)cc1`, for which the growth was 105% (inactive).
With `CN(C)CCNC(=O)c1ccc(-c2nc3ccc4[nH]ncc4c3c3c2COCC3)cc1`, the growth is 16.7% (inactive).
Consider `O=C(Nc1ccc(N=Cc2c(O)[nH]c3ccccc23)cc1)Nc1nccs1`, for which the growth is 17.9% (inactive).
Same read-out and setting: the result for `O=C(Nc1nonc1-c1ccccc1)c1ccc(C(F)(F)F)cc1` reads 103% (inactive); that for `COc1cccc(C(=O)Nc2cccc(C#Cc3cccc4[nH]nc(N)c34)c2)c1`, 37.5% (inactive).
On to `Cn1ccnc1C(=O)/C=C/c1ccc(NC(=O)c2ccc(F)cc2)cc1`, for which the growth was 7.13% (active).
For `Nc1nc(-c2cccc([N+](=O)[O-])c2)c(N=Nc2ccccc2)s1`, the growth is 61.3% (inactive).
On to `Cc1ccc(N2C(=O)/C(=C/C=C/c3ccco3)SC2=S)cc1`, for which the growth was 102% (inactive).
Still for that read-out and setting: with `COc1cc(OC)c(S(N)(=O)=O)cc1C(=O)/C=C/c1ccc(C)cc1` the figure was 9.47% (active); with `CN1CCC(n2cc(Nc3ncc4c(=O)n(-c5c(Cl)cccc5Cl)cc(Br)c4n3)cn2)CC1`, 6.54% (active); with `C#CC(=O)N(c1ccc(OC)cc1OC)C(C(=O)NCC(=O)OCC)c1cccs1` (stereo not drawn), -7.89% (active).
With `COc1ccc(/C=C(/C)c2ccc3ccc(OC)cc3[o+]2)c(O)c1`, the growth is 44.7% (inactive).
As for `Cc1ccc(-c2cc3nc(C(Cl)Cl)nc(C)n3n2)cc1`, the growth is 104% (inactive).
As to `Cc1ccc(-c2nnc(SCc3ccc(O)c4ncccc34)n2-c2ccccc2)cc1`, the growth is 36% (inactive).
Turning to `CCOc1ccccc1NC1=C(Cl)C(=O)c2nc(C)ccc2C1=O`, the growth was 20% (inactive).
